The source of these data is paper PMC12280212.

Experiment [1] has as its target Actin, cytoplasmic 1 (UniProt P60709). The experiment in a line: cross-linking mass spectrometry.
The target of experiment [2] is Histone H2B type 1-N (UniProt Q99877). The experiment in a line: cross-linking mass spectrometry.
Experiment [3] deals with Alpha-enolase (UniProt P06733). The experiment is described as follows: cross-linking mass spectrometry.
Experiment [4] deals with Heat shock cognate 71 kDa protein (UniProt P11142). The experiment is described as follows: cross-linking mass spectrometry.
In experiment [5] the target is Heterogeneous nuclear ribonucleoprotein U (UniProt Q00839). The experiment is described as follows: cross-linking mass spectrometry.
The target of experiment [6] is Protein disulfide-isomerase A6 (UniProt Q15084). The experiment in a line: cross-link between two proteins; cross-linking mass spectrometry.
Experiment [7] concerns the target Voltage-gated monoatomic cation channel TMEM109 (UniProt Q9BVC6). Described as above.
For experiment [8], the target named is CD44 antigen (UniProt P16070). The experiment in a line: cross-link between two proteins; affinity purification or IP with mass spectrometry; cross-linking mass spectrometry.

Sequence of Voltage-gated monoatomic cation channel TMEM109 (Q9BVC6 whole entry): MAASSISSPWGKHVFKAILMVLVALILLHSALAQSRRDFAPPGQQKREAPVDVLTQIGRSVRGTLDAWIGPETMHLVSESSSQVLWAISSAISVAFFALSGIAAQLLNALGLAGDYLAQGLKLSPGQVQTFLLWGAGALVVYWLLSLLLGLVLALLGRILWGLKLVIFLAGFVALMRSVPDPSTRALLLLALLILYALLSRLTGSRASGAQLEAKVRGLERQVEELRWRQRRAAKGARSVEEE
Sequence of Alpha-enolase (P06733 whole entry): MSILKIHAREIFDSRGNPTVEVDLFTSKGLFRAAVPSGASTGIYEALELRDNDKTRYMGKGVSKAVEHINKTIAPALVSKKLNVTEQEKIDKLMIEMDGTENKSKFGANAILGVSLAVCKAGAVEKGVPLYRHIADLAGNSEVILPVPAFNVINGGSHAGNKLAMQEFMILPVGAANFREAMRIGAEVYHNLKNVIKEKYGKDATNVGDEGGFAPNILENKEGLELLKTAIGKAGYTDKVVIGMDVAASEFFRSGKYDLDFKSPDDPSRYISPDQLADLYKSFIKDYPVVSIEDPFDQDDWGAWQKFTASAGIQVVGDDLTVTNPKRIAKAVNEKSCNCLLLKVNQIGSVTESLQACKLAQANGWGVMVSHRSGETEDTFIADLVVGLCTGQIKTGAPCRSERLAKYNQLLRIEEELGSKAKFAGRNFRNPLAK
Sequence of Heterogeneous nuclear ribonucleoprotein U (Q00839 whole entry): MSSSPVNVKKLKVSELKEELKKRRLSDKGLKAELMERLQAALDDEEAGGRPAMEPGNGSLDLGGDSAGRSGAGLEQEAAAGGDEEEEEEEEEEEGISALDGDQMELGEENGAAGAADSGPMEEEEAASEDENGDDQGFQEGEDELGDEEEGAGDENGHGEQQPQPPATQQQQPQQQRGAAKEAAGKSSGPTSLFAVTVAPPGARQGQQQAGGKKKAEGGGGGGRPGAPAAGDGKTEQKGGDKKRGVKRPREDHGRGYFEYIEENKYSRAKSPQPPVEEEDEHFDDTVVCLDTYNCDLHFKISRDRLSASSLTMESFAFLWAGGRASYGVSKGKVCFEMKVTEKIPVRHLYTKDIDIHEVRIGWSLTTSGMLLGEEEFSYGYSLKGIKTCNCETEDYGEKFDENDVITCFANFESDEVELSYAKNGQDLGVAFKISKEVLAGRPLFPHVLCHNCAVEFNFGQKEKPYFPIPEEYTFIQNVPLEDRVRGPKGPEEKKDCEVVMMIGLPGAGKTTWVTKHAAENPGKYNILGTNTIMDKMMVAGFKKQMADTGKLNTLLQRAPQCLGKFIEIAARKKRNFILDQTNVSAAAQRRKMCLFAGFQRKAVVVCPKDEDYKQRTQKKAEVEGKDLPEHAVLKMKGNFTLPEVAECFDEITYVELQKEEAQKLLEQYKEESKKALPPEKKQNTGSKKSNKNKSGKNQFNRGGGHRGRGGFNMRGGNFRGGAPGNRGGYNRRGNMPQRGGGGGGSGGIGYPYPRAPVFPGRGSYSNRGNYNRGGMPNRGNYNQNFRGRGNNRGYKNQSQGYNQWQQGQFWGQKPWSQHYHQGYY
Sequence of Glyceraldehyde-3-phosphate dehydrogenase, P04406 (P04406 whole entry): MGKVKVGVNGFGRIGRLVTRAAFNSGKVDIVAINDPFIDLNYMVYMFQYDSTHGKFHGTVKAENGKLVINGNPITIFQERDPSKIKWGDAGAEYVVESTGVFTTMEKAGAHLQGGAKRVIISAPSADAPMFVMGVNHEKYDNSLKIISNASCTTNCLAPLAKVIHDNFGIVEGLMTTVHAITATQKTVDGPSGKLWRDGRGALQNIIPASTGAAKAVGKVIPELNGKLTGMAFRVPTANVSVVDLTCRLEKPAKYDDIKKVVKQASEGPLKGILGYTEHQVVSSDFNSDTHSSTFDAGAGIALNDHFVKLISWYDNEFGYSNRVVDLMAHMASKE
Sequence of Protein disulfide-isomerase A6 (Q15084 whole entry): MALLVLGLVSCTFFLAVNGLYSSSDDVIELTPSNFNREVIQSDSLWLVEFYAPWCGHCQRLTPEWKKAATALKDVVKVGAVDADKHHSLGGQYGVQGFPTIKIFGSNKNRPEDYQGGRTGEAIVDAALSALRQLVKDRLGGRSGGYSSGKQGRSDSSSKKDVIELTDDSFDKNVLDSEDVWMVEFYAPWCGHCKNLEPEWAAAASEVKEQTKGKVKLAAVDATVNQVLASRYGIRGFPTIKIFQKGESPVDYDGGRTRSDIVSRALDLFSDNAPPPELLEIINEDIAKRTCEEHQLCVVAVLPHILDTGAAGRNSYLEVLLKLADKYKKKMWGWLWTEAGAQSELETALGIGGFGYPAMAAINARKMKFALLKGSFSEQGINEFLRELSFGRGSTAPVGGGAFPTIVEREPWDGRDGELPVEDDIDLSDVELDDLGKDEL
Sequence of Protein disulfide-isomerase, P07237 (P07237 whole entry): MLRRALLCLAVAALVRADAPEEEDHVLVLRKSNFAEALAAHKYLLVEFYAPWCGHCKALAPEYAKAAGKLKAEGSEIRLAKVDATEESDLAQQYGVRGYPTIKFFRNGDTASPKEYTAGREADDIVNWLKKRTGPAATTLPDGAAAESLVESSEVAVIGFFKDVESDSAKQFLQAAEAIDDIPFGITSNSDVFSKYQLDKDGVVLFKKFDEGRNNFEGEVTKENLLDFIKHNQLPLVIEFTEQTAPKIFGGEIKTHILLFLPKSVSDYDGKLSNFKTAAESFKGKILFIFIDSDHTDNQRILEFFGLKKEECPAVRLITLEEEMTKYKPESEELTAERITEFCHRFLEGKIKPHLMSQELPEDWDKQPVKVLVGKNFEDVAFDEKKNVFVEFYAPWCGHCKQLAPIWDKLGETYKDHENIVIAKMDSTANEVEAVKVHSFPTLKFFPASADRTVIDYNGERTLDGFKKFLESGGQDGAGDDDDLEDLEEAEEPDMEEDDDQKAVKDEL

Turning to High mobility group protein B1, P09429, the “listed as a hit” value in experiment [1] and in experiment [2] was “yes” each time.

Consider “Glyceraldehyde-3-phosphate dehydrogenase, P04406”, for which the “listed as a hit” value in experiment [3] is recorded as “yes”.

As to Tubulin beta chain, P07437, the “listed as a hit” value in experiment [4] is given as “yes”. “Heterogeneous nuclear ribonucleoprotein A1, P09651”: in experiment [5], the “listed as a hit” value is recorded as “yes”. For the substance Protein disulfide-isomerase, P07237, in experiment [6], the “listed as a hit” value is “yes”.

Turning to Transmembrane protein 43, Q9BTV4, the “listed as a hit” value in experiment [7] is reported as “yes”.

In the case of Annexin A6, P08133, the “listed as a hit” value in experiment [8] is listed as “yes”.
